Giardia kill: Giardia lamblia killing | Giardia lamblia trophozoite viability | activity change, % at 7.66 µM, hits read low | hit rate 0.15% among 340,000; in the data active = activity change below about -80%; inconclusive = between about -30% and that limit;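 also: parasites exposed to compound for two days anaerobically before the ATP read; % is scaled to controls: 0 for no effect and ±100 for the full control effect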
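Luminescence from cellular ATP indicates surviving trophozoites (100 cells/well) following 48 hrs anaerobic compound treatment at 37 deg C; signal develops 15-30 min at room temperature.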
MCF10A rerep: inducers of DNA re-replication in MCF 10A breast cells. MCF 10A DNA re-replication, Hoechst nuclear intensity, 48 h. Potency, µM (doses to about 46.1 µM), without a hit: top-dose activity, positive = re-replication, hits mostly activators. hit rate 2.9% among 350,000. AID 624296; also: potency is read from the fitted curve at half-maximal effect; % of control where 0% means no effect; nearly all actives have a fitted effect of over 50% in size
SW480 rereplic: induces DNA re-replication in SW480 colon adenocarcinoma cells. SW480 DNA re-replication, Hoechst DNA content imaging, 48 h. Potency, µM (titrated, usually from 46.1 µM), for the others: at the top dose re-replication activation, actives largely listed as activators. hit rate 1.8% among 340,000. AID 624297; also: potency is read from the fitted curve at half-maximal effect; % of control where 0% means no effect; nearly all actives have a fitted effect of over 55% in size
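Treated cells incubate 48 hr (37 C, 5% CO2), are stained 40 min with Hoechst, and nuclear fluorescence is enumerated; a rise in nuclei with high DNA signal marks re-replication.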
Vif-APOBEC3G blk: inhibitors of Vif-APOBEC3G interaction; Q9HC16; HeLa A3G-eYFP + Vif (tagged APOBEC3G with the HIV-1 protein that degrades it), YFP fluorescence, overnight; Potency, µM (titrated, usually from 46.1 µM), for inactives: at the highest dose activity, negative = active, most hits filed as inhibitors; hit rate 0.076% among 410,000; AID 602310; also: potency is read from the fitted curve at half-maximal effect; % is scaled to controls: 0 for no effect and ±100 for the full control effect; nearly all actives have a fitted effect of over 60% in size
Target sequence (Q9HC16 whole entry, looked up): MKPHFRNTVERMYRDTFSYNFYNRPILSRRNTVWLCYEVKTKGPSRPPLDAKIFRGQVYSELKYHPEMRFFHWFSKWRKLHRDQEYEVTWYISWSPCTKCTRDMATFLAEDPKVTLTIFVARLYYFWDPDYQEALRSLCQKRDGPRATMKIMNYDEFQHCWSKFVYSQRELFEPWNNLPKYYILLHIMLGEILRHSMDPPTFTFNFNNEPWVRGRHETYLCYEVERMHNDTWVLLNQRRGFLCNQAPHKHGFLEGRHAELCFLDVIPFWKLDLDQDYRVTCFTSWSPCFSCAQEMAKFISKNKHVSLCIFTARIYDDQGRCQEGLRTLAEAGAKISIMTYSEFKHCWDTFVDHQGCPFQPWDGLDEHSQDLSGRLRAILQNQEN
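Read-out is eYFP fluorescence (Ex 488/Em 500-530) from Vif-expressing HeLa A3G-eYFP cells; more signal means A3G escaped Vif-mediated degradation. Cells plated overnight, compound pinned in, incubated overnight at 37 deg C.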
IL1B secr inh: inhibitors of inflammasome signaling (IL-1 beta secretion) | THP-1 LPS/ATP IL-1B secretion, AlphaLISA, 16 h; active compounds read low | activity change, % at 57.5 µM | hit rate 4.7% among 360,000; in the data active = activity change below about -50%; inconclusive = mostly about -30% to -49%; also: % is scaled to controls: 0 for no effect and ±100 for the full control effect
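THP-1 cells pretreated 1 hr with compounds (up to 57.5 uM final), then stimulated with LPS (250 ng/mL final) plus ATP (1.25 mM final); secreted IL-1B measured by AlphaLISA after 16 hr, decreased signal indicating inhibition.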
Vif-A3F inh: inhibitors of Vif-A3F interaction | HeLa A3F-eYFP + Vif (tagged APOBEC3F with the HIV-1 protein that degrades it), YFP fluorescence increase | Potency, µM (top dose mostly 46.1 µM), inactives show at the highest dose activity, negative = active | hit rate 0.2% among 390,000 | AID 602313; also: potency is read from the fitted curve at half-maximal effect; % of control where 0% means no effect; nearly all actives have a fitted effect of over 65% in size
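Fluorescence increase (Ex 488/Em 500-530) after overnight compound treatment at 37 deg C flags inhibition of Vif-driven A3F-eYFP loss in stable HeLa A3F-eYFP/Vif cells seeded overnight beforehand.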
The depositor's hits bear a star; ? = inconclusive; . = not tested or not shown; [ ] = remark or other dose. An excerpt weighted towards active compounds, which were near 6.9% of everything screened. Unless noted, calls follow the shape of the dose curve; as a rule, active = well fitted curve in the direction sought with a large enough effect; inconclusive = small, poorly fitted or top-dose-only effect, or another doubt; inactive = no such curve, though single readings can be large; an effect the other way counts as inactive or inconclusive.

SMILES	Giardia kill	MCF10A rerep	SW480 rereplic	Vif-APOBEC3G blk	IL1B secr inh	Vif-A3F inh
O=[N+]([O-])C(=C1SCCS1)C(=C(Cl)Cl)N1CCCCC1	1	18%	15%	0%	-10	2%
Cc1ccccc1NC(=O)Cc1nc(COC(=O)c2ncc(Cl)c(Cl)c2Cl)cs1	-13	?	6.5µM*	-1%	-88*	7%
Nc1cc(C(F)(F)F)ccc1S(=O)(=O)Nc1cccc2c1NCCC2	2	.	.	-26%	.	.
CC(C)(C)OC(=O)NCc1ccc(NC(=O)c2nc[nH]c2C(=O)N[C@@H](Cc2ccccc2)C(=O)OCc2ccccc2)cc1	-2	?	-57%[9.22 µM]	-12%	-65*	7%
COc1ccc(OCCN2CCC(C(=O)NC(c3ccc(Cl)cc3)c3cccnc3)CC2)cc1 (centres undefined)	.	.	.	-11%	-12	.
O=c1c2cnn(-c3ccccc3)c2nc(-c2ccco2)n1-c1ccccc1	1	?	-1%	2%	-55*	-1%
Cc1cc(C)c2oc(-c3cccc(NC(=O)COc4ccc([N+](=O)[O-])cc4)c3)nc2c1	.	.	.	7%	.	-20%
Cc1ccc(NC(=O)Cn2c(=O)n(Cc3ccco3)c(=O)c3sc4ccccc4c32)cc1C	.	.	.	-17%	.	-18%
CCOc1ccc(C(=O)COC(=O)Cc2n[nH]c(=O)c3ccccc23)cc1	-19	1.6µM*	2.6µM*	8.9µM*	38	8%
COCCOC(=O)c1[nH]c2c(c1C)C(=O)CC(c1ccc(OC)c(OC)c1)C2 (centres undefined)	-5	8%	-4%	0%	-14	2%
Cc1cccc2cc(C#N)c(SCC(=O)Nc3ccccc3N3CCOCC3)nc12	-12	10%	9%	-11%	34	-12%
CCOC(=O)c1c(NC(=O)/C=C/C(=O)O)sc(C)c1-c1ccc(F)cc1	0	?	0%	-7%	-101*	-2%
NCC12CC3CC(C1)CC(c1ccc(Br)cc1)(C3)C2	-12	24%	11%	-23%	-77*	1%
OCCOCCn1c(C2CCCN2c2nc(-c3ccc(F)cc3)cs2)nc2cc(C(F)(F)F)ccc21 (centres undefined)	-30	-3%	0%	-16%	-12	-2%
C[C@H](C(=O)OCO/N=[N+](\[O-])N1CCCC1)c1cccc2ccccc12	-15	.	.	0%	.	.
CCOC(=O)c1c(-c2ccc(-c3ccccc3)cc2)csc1NC(=O)C1C2CCC(O2)C1C(=O)O (centres undefined)	-23	9.2µM*	-1%	-5%	52	4%
CCOC(=O)c1[nH]c2ccccc2c1NC(=O)c1ccc(S(=O)(=O)N2CCCCC2)cc1	-6	23µM*	6%	2%	13	1%
O=C(CNC(=O)c1cccs1)c1ccc(F)cc1	-3	23µM*	?	0%	-19	-5%
CCn1c(=O)c2sccc2n2c(CCC(=O)Nc3ccc(F)cc3)nnc12	.	.	.	-2%	.	-3%
COc1ccc(-c2nc3cnccn3c2Nc2ccc(C)cc2)cc1	12	0%	5%	-13%	89	-1%
COc1cc(OC)cc(C(=O)Nc2nc3ccc(S(C)(=O)=O)cc3s2)c1	22	4%	2%	-9%	58	8%
Clc1cccc(-n2ncc3c(NCCCN4CCOCC4)ncnc32)c1	.	.	.	-5%	.	1%
NC(=S)NNc1c(F)c(F)c(F)c(F)c1F	0	15µM*	14%	-15%	-5	2%
COc1ccc(C2CC(c3ccccc3)Oc3ccc(C(C)(C)C)cc32)cc1 (centres undefined)	-11	.	.	-2%	.	.
O=[N+]([O-])c1ccc(Nc2ccc(Cl)cc2)nc1	12	?	12%	-10%	-57*	10%
SMILES	Giardia kill	MCF10A rerep	SW480 rereplic	Vif-APOBEC3G blk	IL1B secr inh	Vif-A3F inh
COc1ccc(-c2nc(Cn3c(SCc4ccc(F)cc4)nc4ccncc43)c(C)o2)cc1OC	-11	3.7µM*	0%	?	-20	?
CCOc1ccc(S(=O)(=O)N2CC(=O)Nc3ccccc32)cc1	8	?	15µM*	-25%	52	0%
CC(C)N(Cc1ccccc1)C(=O)CN1C(=O)CSc2ccc(S(=O)(=O)N3CCCC3)cc21	.	.	.	-2%	.	1%
CC(=O)Nc1cccc(C(=O)/C=C/c2cccs2)c1	-8	?	?	-27%	-105*	4%
Fc1cccc(NCc2ccccc2-c2nnc(-c3ccccc3Cl)o2)c1	.	.	.	0%	.	-2%
Cc1cc(=O)oc2ccc(OCc3ccccc3)cc12	-4	0%	-20%	-11%	29	0%
OC(CNCCC1C=Nc2ccccc21)Cn1c2ccc(Cl)cc2c2cc(Cl)ccc21 (centres undefined)	-14	5.2µM*	?	1%	-110*	8%
c1ccc(-c2cn(-c3ccccc3)c3ncnc(N4CCCCC4)c23)cc1	-8	16µM*	22%	2%	-57*	5%
CC(c1ccccc1)N1CCN(C(=O)CCl)CC1 (centres undefined)	7	?	?	?	-79*	-6%
CC(C)n1nccc1N(Cc1ccc(Cl)cc1)S(=O)(=O)c1ccccc1	-1	2%	2%	-3%	-71*	-6%
CC1=CC(=C(C#N)c2nc3ccccc3s2)C=C(C)N1CC1CCCO1 (centres undefined)	-16	13µM*	23µM*	?	25	?
CCC(C)NC(=O)c1ccccc1NC(=O)C1CCN(S(=O)(=O)Cc2ccccc2)CC1 (centres undefined)	.	.	.	1%	.	3%
O=C(Nc1ccccc1[N+](=O)[O-])c1cc(S(=O)(=O)N2CCOCC2)cs1	-21	23µM*	?	-26%	?	?
Cc1ccc(C(C)C)c(OCCNC(=S)Nc2cccc3ccccc23)c1	10	?	5.6µM*	0%	0	-8%
FC(F)(F)c1ccc2c(c1)NCC1CCCN21 (centres undefined)	0	0%	-3%	-7%	-23	-12%
O=[N+]([O-])c1ccc(Sc2ccc(Cl)c(Cl)c2)nc1	-7	15µM*	17%	-16%	-58*	2%
COc1cc2c(cc1OC)C(c1ccc(Cl)cc1)N(c1cccc(C#N)c1)C(=O)C2 (centres undefined)	.	.	.	-9%	.	1%
COC(=O)C1[C@H]2SC(C)(C)C(C(=O)OC)N2C(=O)N1Cc1ccccc1 (some centres undefined)	.	.	.	-1%	.	.
Cc1cccc(CNC(=O)Cc2csc3ccccc23)c1	27	.	.	-4%	.	.
Cc1ccc(Sc2ncccc2COC(=O)Nc2ccccc2)cc1	10	18µM*	5%	4%	-7	-12%
COc1ccc(Nc2nc(NCc3ccco3)nc(N/N=C/c3ccc(O)cc3)n2)cc1	15	?	-5%	-14%	-69*	0%

Compound activity: PubChem, National Center for Advancing Translational Sciences (NCATS)
